Data on 40 molecules can be found in PubChem BioAssay (NCATS).

Records with an inconclusive call do not appear. Active and inactive are the calls of the source. The call rests on the fitted dose curve; in most records, active means well fitted cell-killing curve with a large enough effect; inconclusive means small, poorly fitted or top-dose-only effect, or effect the other way; inactive means no such curve, though single readings can be large or run the other way.
Potency means the concentration at half of the fitted maximal effect.

This experiment in a line: Quantitative High-Throughput drug screen in 47 multiple myeloma cell lines against the NCATS MIPE library collection: OCIMY5_PLB cell viability assay (AID 1918988). Further: nearly all actives have a fitted effect of over 65% in size. As to conditions: OCI-MY5 myeloma viability, ATP luminescence, 48 h; series mostly up to 45.8 µM. An excerpt:
PI: Beverly A. Mock Ph.D.
Laboratory of Cancer Biology and Genetics,
Center for Cancer Research, National Cancer Institute,
National Institute of Health, Bethesda, Maryland
Drug resistance and disease progression are common in multiple myeloma (MM) patients, underscoring the need for new therapeutic combinations. […] We hypothesized that effective combinations would reduce MYC expression and enhance p16 activity. […] These preclinical data identify potentially useful drug combinations for evaluation in drug-resistant MM and reveal potential mechanisms of combined drug sensitivity.
Described herein is the primary MIPE qHTS used to cherrypick compounds. Validated compounds were then further tested for potential synergistic activiy.
[1] Peat TJ, Gaikwad SM, Dubois W, Gyabaah-Kessie N, Zhang S, Gorjifard S, Phyo Z, Andres M, Hughitt VK, Simpson RM, Miller MA, Girvin AT, Taylor A, Williams D, D'Antonio N, Zhang Y, Rajagopalan A, Flietner E, Wilson K, Zhang X, Shinn P, Klumpp-Thomas C, McKnight C, Itkin Z, Chen L, Kazandijian D, Zhang J, Michalowski AM, Simmons JK, Keats J, Thomas CJ, Mock BA. Drug combinations identified by high-throughput screening promote cell cycle transition and upregulate Smad pathways in myeloma. Cancer Lett. 2023 Aug 1;568:216284. doi: 10.1016/j.canlet.2023.216284. Epub 2023 Jun 24. PMID: 37356470; PMCID: PMC10408729.
SEQUENCE No. (e.g., 1, 2, 3, etc.); […] (e.g., Cells, Incubation, Reagent, etc.); VALUE and DESCRIPTION.
1; Cells; 5 uL; white, solid bottom 1536-well Greiner assay plate.
2; Compounds; 23 nL; Kalypsis pin tool (Wako USA) equipped with a 1536-well pin head to transfer to the assay plates.
3; Incubation; 48 hours; 37C incubation.
4; Reagent;5uL; CellTiter Glo (Promega).
5; Detector; 425V; Luminescence; Viewlux PerkinElmer.
NOTES (numbers refer to Sequence numbers above)
1. The cell-based screening methods employed in this study were like those previously published. Briefly, the corresponding myeloma cell lines were screened in 1,536-well plates with 500 cells, 5-uL per well for inhibition of cell viability (assessed by measuring ATP levels with CellTiterGlo).
2. NCATS MIPE 4.0 library of approved and investigational drugs were added using the Kalypsis pin tool. Wells treated with DMSO only for 100% viability and media only for 0% viability were used as controls.
3. The assay plates were covered and incubated for 48 hours in a 37C, 5% CO2 incubator with controlled humidity.
4. After 48 hours, CellTilter-GloTM luminescent substrate mix (Promega) reagent was added to the assay plate and plates we incubated for 5 min at room temperature.
5. Signal was measured as median relative luminescence units on a ViewLux (PerkinElmer) multiplate reader.
[1] Heske CM, Davis MI, Baumgart JT, Wilson K, Gormally MV, Chen L, Zhang X, Ceribelli M, Duveau DY, Guha R, Ferrer M, Arnaldez FI, Ji J, Tran HL, Zhang Y, Mendoza A, Helman LJ, Thomas CJ. Matrix Screen Identifies Synergistic Combination of PARP Inhibitors and Nicotinamide Phosphoribosyltransferase (NAMPT) Inhibitors in Ewing Sarcoma. Clin Cancer Res. 2017 Dec 1;23(23):7301-7311. doi: 10.1158/1078-0432.CCR-17-1121. Epub 2017 Sep 12. PMID: 28899971; PMCID: PMC6636827.
Take `CC(C)N[C@@H]1CCn2c(=O)[nH]c3cccc(c32)[C@@H]1O`: the Potency was 118 nM (active).

For the molecule `CCNC(=O)C[C@@H]1N=C(c2ccc(Cl)cc2)c2cc(OC)ccc2-n2c(C)nnc21`, the Potency is 209 nM (active).

As for `Cc1ccccc1-n1c(Cn2ncc3c(N)ncnc32)nc2cccc(C)c2c1=O`, the Potency is 4180 nM (active).

As to `O=C(Nc1ccncc1)C(=O)c1cn(Cc2ccc(Cl)cc2)c2ccccc12`, the Potency was 37.2 nM (active).

In the case of `CC(N[C@H]1C[C@H]1c1ccccc1)c1ccc2c(c1)OCCO2` (stereo not given in full), the Potency is 2960 nM (active).

On to `CC[C@@H]1[C@@H](C)O[C@@](O)([C@@H](C)[C@H](O)[C@H](C)[C@H]2OC(=O)C=CC=C[C@@H](C)[C@@H]([C@@H](C)[C@@H](O)[C@H](C)[C@@]3(O)C[C@H](O[C@H]4C[C@H](O)[C@H](O)[C@H](C)O4)[C@H](CC)[C@@H](C)O3)OC(=O)C=CC=C[C@@H]2C)C[C@H]1O[C@H]1C[C@H](O)[C@H](O)[C@H](C)O1`, for which the Potency was 372 nM (active).

Regarding `COCC1(CO)C(=O)C2CCN1CC2` (stereo not given), the Potency was 2640 nM (active).

In the case of `CC=C(C)C(=O)O[C@H]1C(C)=C2[C@@H]3OC(=O)[C@@](C)(O)[C@@]3(O)[C@@H](OC(=O)CCC)C[C@](C)(OC(C)=O)[C@@H]2[C@@H]1OC(=O)CCCCCCC`, the Potency was 10.5 nM (active).

Regarding `Cc1c(C(=O)Nc2cccc(C(F)(F)F)c2)cc(-c2ccccc2)n1CCCN1CCOCC1`, the Potency was 16600 nM (active).

Take `O=C(Oc1ccc([N+](=O)[O-])cc1)N1CCC(C(O)(c2ccc3c(c2)OCO3)c2ccc3c(c2)OCO3)CC1`: the Potency result is “inactive”.

For `COc1ccc(N(C(=O)Oc2c(C)cccc2C)c2ccnc(Nc3ccc(N4CCN(C)CC4)cc3)n2)c(OC)c1`, the Potency is 1180 nM (active).

For the molecule `O=c1[nH]c2ccc(Cl)cc2c(N[C@@H]2CN3CCC2CC3)c1-c1nc2ccccc2[nH]1`, the Potency is 83.3 nM (active).

As to `N#C[C@H](O[C@@H]1O[C@H](CO[C@@H]2O[C@H](CO)[C@H](O)[C@H](O)[C@H]2O)[C@H](O)[C@H](O)[C@H]1O)c1ccccc1`, the Potency was 20900 nM (active).

`CCNC(=O)CC1N=C(c2ccc(Cl)cc2)c2cc(OC)ccc2-n2c(C)nnc21` (stereo not given): the Potency is 6620 nM (active).

Turning to `CC(C)[C@]12O[C@@H]1[C@@H]1O[C@]13[C@]1(O[C@H]1C[C@@H]1C4=C(CC[C@@]13C)C(=O)OC4)[C@H]2O`, the Potency entry was “inactive”.

Consider `CN1CCN(c2ccc([N+](=O)[O-])c3no[n+]([O-])c23)CC1`, for which the Potency was 16600 nM (active).

For `N=c1c2c(-c3ccccc3)c(-c3ccccc3)n(Cc3ccccc3)c2ncn1C1CCC(O)CC1` (stereo not given), the Potency was 11800 nM (active).

Turning to `CSCC[C@@H](NC(=O)[C@@H](Cc1ccccc1)NC(=O)CNC(=O)CNC(=O)[C@@H](N)Cc1ccc(O)cc1)C(=O)O`, the Potency result is “inactive”.

Take `CC=C(C)C(=O)N[C@@H](c1ccccc1)[C@@H](O)C(=O)O[C@H]1C[C@@]2(O)[C@@H](OC(=O)c3ccccc3)[C@@H]3[C@]4(OC(C)=O)CO[C@@H]4C[C@H](O)[C@@]3(C)C(=O)[C@H](OC(C)=O)C(=C1C)C2(C)C`: the Potency result is “inactive”.

As for `c1ccc2c(CN3CCNCC3)cccc2c1`, the Potency result is “inactive”.

As to `O=[N+]([O-])c1ncc[nH]1`, the Potency was 29600 nM (active).

Regarding `C[C@H]1CCCC=CC2C[C@H](O)C[C@@H]2[C@H](O)C=CC(=O)O1` (stereo not given in full), the Potency entry was “inactive”.

Consider `COC1=C[C@@H]2[C@@H]3Cc4ccc(OC)c(O)c4[C@]2(CCN3C)CC1=O`, for which the Potency was 1660 nM (active).

As for `COc1ccc2c(c1)CN(C)CC2c1ccc(Cl)c(Cl)c1` (stereo not given), the Potency was 11800 nM (active).

On to `Cc1c(C(=O)c2cccc3ccccc23)c2cccc3c2n1[C@H](CN1CCOCC1)CO3`, for which the Potency was 23500 nM (active).

As for `CN1[C@H]2CC(O)C[C@H]1[C@H]1O[C@H]12` (stereo not given in full), the Potency was 18700 nM (active).

In the case of `CC(O)=C(C#N)C(=O)Nc1cc(Br)ccc1Br`, the Potency was 1660 nM (active).

On to `O=S(=O)(CC1CS1)c1ccc(Oc2ccccc2)cc1` (stereo not given), for which the Potency was 20900 nM (active).

Turning to `CC1=C(O)C(=O)C=C2C1=CC=C1[C@@]2(C)CC[C@@]2(C)[C@@H]3C[C@](C)(C(=O)O)CC[C@]3(C)CC[C@]12C`, the Potency is 296 nM (active).

With `CC1=NN=C(c2ccc(N)cc2)c2cc3c(cc2C1)OCO3`, the Potency is 18700 nM (active).

For `CCCC[N+]1(C)[C@H]2CC(OC(=O)[C@H](CO)c3ccccc3)C[C@H]1[C@H]1O[C@H]12` (stereo not given in full), the Potency result was “inactive”.

As to `COc1ccc2c(c[n+](C)c3c4cc5c(cc4ccc23)OCO5)c1OC`, the Potency is 2090 nM (active).

As to `COC[C@H]1OC(=O)c2coc3c2[C@@]1(C)C1=C(C3=O)[C@@H]2CC[C@H](O)[C@@]2(C)C[C@@H]1OC(C)=O`, the Potency was 10500 nM (active).

Regarding `C[C@]12CCC(=O)C(O)=C1CC[C@@H]1[C@H]3CCC(=O)[C@@]3(C)CC[C@@H]12`, the Potency is 18700 nM (active).

In the case of `COc1cc2cc(c1Cl)N(C)C(=O)C[C@H](OC(=O)C(C)C)[C@]1(C)O[C@H]1[C@H](C)[C@@H]1C[C@@](O)(NC(=O)O1)[C@H](OC)C=CC=C(C)C2`, the Potency result was “inactive”.

Regarding `C[C@@H]1O[C@@H](O[C@@H]2C=C3CC[C@@H]4[C@@H](CC[C@]5(C)[C@H](c6ccc(=O)oc6)CC[C@@]45O)[C@@]3(C)CC2)[C@H](O)[C@H](O)[C@H]1O`, the Potency was 13.2 nM (active).

For `CO[C@H]1CCC(O[C@H]2C[C@H]([C@]3(C)CC[C@]4(C[C@H](O)[C@@H](C)[C@@H]([C@@H](C)C=C(C)C(=O)[C@H](C)C[C@H](C)C(=O)O)O4)O3)O[C@]3(O[C@@H]([C@H]4O[C@@](O)(CO)[C@H](C)C[C@H]4C)C[C@H]3C)[C@H]2C)O[C@H]1C` (stereo not given in full), the Potency was 132 nM (active).

Regarding `COc1cccc2c1[C@]13CCN(CC4CC4)[C@H](C2)[C@]1(OC)CCC(=O)C3`, the Potency entry was “inactive”.

With `CC[C@@]1(O)C(=O)OCc2c1cc1n(c2=O)Cc2cc3ccccc3nc2-1`, the Potency is 166 nM (active).

Turning to `C[C@]12CC[C@H]3[C@@H](CCC4=CC(=O)CC[C@@]43C)[C@H]1CC[C@H]2OC(=O)CCC1CCCC1`, the Potency is 20900 nM (active).
